Source: PubChem BioAssay
Shown are actives, neighbours in structure and some others; about 6.6% of the full set was active somewhere.
NADH coupling: inhibition of NAD/NADH coupling enzymes, library profiling; coupled PK/LDH NADH assays, four targets; IC50, µM (highest dose often 10 µM); actives 0.02% (n = 65,000); AID 774;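 active = single-dose screening hits from any of four coupled enzyme assays that gave an IC50 when retested across doses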;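 also: the DPM-DC format reads NADH fluorescence rather than 340 nm absorbance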
Spn MK inh: blocks S. pneumoniae mevalonate kinase. AID 555. purified MK, PK/LDH-coupled NADH absorbance 340 nm. actives 0.48% (n = 65,000). inhibition, % at 10 µM;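 active = ranked among the strongest by inhibition in the single 10 µM screen, a fixed top-ranked set picked for dose follow-up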
DPM-DC inhibit: blocks S. pneumoniae diphosphomevalonate decarboxylase | purified DPM-DC, PK/LDH coupled NADH fluorescence | calls only at 10 µM | actives 0.49% (n = 65,000) | AID 556;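 active = the 320 compounds with the highest percent inhibition in the single-dose primary screen, excluding strongly autofluorescent ones, cut at about 32% in these data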;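 also: kinetic rate of NADH fluorescence loss reporting ADP formed by the decarboxylase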
PMK inhibit: S. pneumoniae PMK inhibition; AID 539; inhibition, % at 10 µM; purified PMK, PK/LDH-coupled NADH absorbance 340 nm; actives 0.49% (n = 65,000);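 active = top-ranked compounds by inhibition in the single 10 µM screen, taking a fixed number of the strongest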
Fluor 339 460: intrinsic fluorescence of library compounds, ex339/em460 – biochemical, MLSMR library, data from DPM-DC assay, artefact control, profiling panel. compound autofluorescence, ex339/em460 nm, NADH buffer; stronger effect = higher value; 1 = no-compound wells, NADH background. fluorescence fold increase at 10 µM. actives 5.5% (n = 65,000). AID 709;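 active = at 10 µM, mean starting fluorescence two-fold or more over control wells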;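 also: signal is the first read of a kinetic run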
Large screens that a line does not name were inactive.

COc1cc2cc(CN(CCN3CCCC3)C(=O)Nc3ccc(F)cc3)c(=O)[nH]c2cc1OC	Fluor 339 460 3.1 (no result: Spn MK inh)
CCCC(=O)Nc1ccc2oc(-c3ccncc3)nc2c1	Fluor 339 460 3.63 (not shown: DPM-DC inhibit)
CCc1c(C)c2ccc(OCC(=O)N(C)C)c(C)c2oc1=O	Fluor 339 460 3.5 (not shown: DPM-DC inhibit)
O=C(Nc1nnc(-c2ccc3c(c2)OCCO3)o1)c1ccc(Cc2ccccc2)cc1	Fluor 339 460 2.1 (not shown: DPM-DC inhibit)
CCN1CCN(S(=O)(=O)c2ccc(S(=O)(=O)N(CC)Cc3ccccc3)cc2)CC1	none
O=C1NC(c2ccccc2Cl)Nc2ccccc21 (stereo unspecified)	Fluor 339 460 5 (not shown: DPM-DC inhibit)
O=S(=O)(NCCSc1nnnn1-c1ccccc1)c1cccs1	none
Cc1c(C(=O)OCC(C)(C)CN(C)C)oc2ccccc12	DPM-DC inhibit active
CCOC(=O)c1sc(NC(=O)COC(=O)Cn2cnc3ccccc32)c(C(=O)OCC)c1C	none
CCCn1c(-c2cccs2)nc2ccccc21	Fluor 339 460 3.69 (not shown: DPM-DC inhibit)
COC(=O)C1=C2SC(C)C(=O)N2C(N)=C(C#N)C1c1ccc(OC)c(OC)c1 (stereo unspecified)	none
N#Cc1c(N)n(C2CCCCC2)c2nc3ccccc3nc12	Fluor 339 460 3.9 (not shown: DPM-DC inhibit)
COc1ccc2c(CC(=O)NCc3ccc4c(c3)OCO4)coc2c1	none
CCCCS(=O)CC(COCc1ccccc1)OC(=O)CSc1nc(C)cc(C)n1 (stereo unspecified)	none
CC(C)OP(=O)(c1ccc(N(C)C)cc1)C(O)c1c(Cl)cccc1Cl (stereo unspecified)	none
COc1ccc(-n2c(NC(=O)c3ccco3)c(C#N)c3nc4ccccc4nc32)cc1	DPM-DC inhibit active, Fluor 339 460 3
CC(C)(C)n1nnnc1CN(Cc1ccco1)Cc1cc2cc3c(cc2[nH]c1=O)OCO3	Fluor 339 460 2.5 (not shown: DPM-DC inhibit)
COc1cccc(C(=O)N(Cc2cc3cc(C)ccc3[nH]c2=O)CC2CCCO2)c1 (stereo unspecified)	none
CC(C)CCNC(=O)C(c1ccco1)N(Cc1ccc(F)cc1)C(=O)c1snc(C(N)=O)c1N (stereo unspecified)	none
COC(=O)C1=CNC=C(C(=O)OC)C1c1cccc(OC)c1	Fluor 339 460 3.89 (not shown: DPM-DC inhibit)
COc1cc2nc(NCCN3CCOCC3)n3nc(-c4ccccc4)nc3c2cc1OC	Fluor 339 460 2.9
CCOC(=O)N1CCN(C(=O)c2ccc3nc4ccc(Cl)cc4c(=O)n3c2)CC1	Fluor 339 460 4.9 (not shown: DPM-DC inhibit)
CCC1C(=O)n2nc(-c3ccccc3)cc2N=C1C (stereo unspecified)	Fluor 339 460 2
Cc1ccc2nc(-c3ccc(NC(=O)CN4CCN(C(=O)c5ccco5)CC4)cc3)sc2c1	Fluor 339 460 2.2 (not shown: DPM-DC inhibit)
COc1ccc(S(=O)(=O)N2CCN(C3CCCCCCC3)CC2)cc1	PMK inhibit 29
CCc1c(C)c2ccc(OCC(=O)OC(C)C)c(C)c2oc1=O	Fluor 339 460 3.6 (not shown: DPM-DC inhibit)
CCOC(=O)c1cnc(-n2nc(C)cc2C)nc1NC1CCCCC1	Fluor 339 460 2
CNc1nnc(-c2cccc(N(C)C)c2)s1	Fluor 339 460 2.9
Cc1cc(=O)oc2c(C)c(OCC(=O)N(C)C)ccc12	Fluor 339 460 3.4 (not shown: DPM-DC inhibit)
O=C(NCCCN1CCOCC1)c1cccs1	none
CCn1c(=O)cc(OCC(=O)N2CCCC2)c2ccccc21	none
CCOC(=O)c1sc2c(c1C)C(c1cccs1)C1=C(CCCC1=O)N2 (stereo unspecified)	Fluor 339 460 4.8 (not shown: DPM-DC inhibit)
CCN(CC)CCCN1C(=O)c2oc3ccccc3c(=O)c2C1c1cc(OC)ccc1OC (stereo unspecified)	none
Cc1cc(C(F)(F)F)nn1CCCNC(=O)c1cnccn1	none
COc1ccc(C2C(C#N)=C(SC)NC3=C2C(=O)CC(C)(C)C3)cc1 (stereo unspecified)	none
CCn1c(SCC(=O)NC(=O)Nc2ccc3c(c2)OCCO3)nnc1-c1cccs1	none
Cc1ccc2nc3c(cc(C(=O)NCC4CCCO4)n3C)c(=O)n2c1 (stereo unspecified)	Fluor 339 460 3 (not shown: DPM-DC inhibit)
CCOCCn1c(=O)c2c(nc3n2CCN3c2ccc(CC)cc2)n(C)c1=O	none
Cc1ccc2nc(Nc3nc(=O)c4ccccc4n3C)nc(C)c2c1	none
CCC(=O)N1CCN(c2nc(-c3ccccc3)c3c(c2C#N)CCCC3)CC1	Fluor 339 460 2.08 (not shown: DPM-DC inhibit)
N#Cc1c(N)nc2c(c1-c1ccncc1)CCCC2	Fluor 339 460 3.2
CCOCCCNC(=O)C(C)NS(=O)(=O)c1ccc(C)cc1 (stereo unspecified)	none
COc1ccc(S(=O)(=O)N2CCC(N3CCCCC3)CC2)cc1	none
COc1ccc2[nH]c(=O)c(CN(C(C)=O)C3CCCCC3)cc2c1	Fluor 339 460 3.48 (not shown: DPM-DC inhibit)
Cc1ccsc1C1NC(=O)c2ccccc2N1 (stereo unspecified)	none (not shown: DPM-DC inhibit)
Cn1c(SC/C=C/c2ccccc2)nnc1-c1ccco1	none
CC1=C2C(CCS2(=O)=O)CC2(C1)C(=O)OC(C)(C)OC2=O (stereo unspecified)	none
O=C(CSc1n[nH]c(-c2ccccc2)n1)c1ccc(O)c(O)c1	none
Cc1c(C)c2ccc(OCC(=O)N(C)C)c(C)c2oc1=O	Fluor 339 460 3.7 (not shown: DPM-DC inhibit)
COC(=O)c1ccc(C2C(C#N)=C(C)NC3=C2C(=O)CC(C)(C)C3)cc1 (stereo unspecified)	Fluor 339 460 4.7 (not shown: DPM-DC inhibit)
COc1oc(-c2ccccc2)nc1C(F)(F)F	none
COc1ccc2c(c1)c(=O)oc1cc(OCC(=O)N3CCC(C)CC3)ccc12	Fluor 339 460 3.51 (not shown: DPM-DC inhibit)
CCc1ccc(OCC(=O)N(C)C)c(Br)c1	none
CCOC(=O)CNC(=O)Nc1cc(C(C)(C)C)nn1-c1ccccc1	none
c1ccc(-c2cc3c(-n4cccc4)ncnc3o2)cc1	Fluor 339 460 3.2
CCC(C)(C)n1nnnc1CN(Cc1ccco1)Cc1cc2cc3c(cc2[nH]c1=O)OCO3	Fluor 339 460 3.5 (not shown: DPM-DC inhibit)
CN1CCN(C(c2ccc(F)cc2)c2nnnn2Cc2cccs2)CC1 (stereo unspecified)	none
COc1cc(NC(=O)c2cc(CC(C)C)on2)c(OC)cc1Cl	Spn MK inh 57
C=CCOC(=O)C1=C(C)NC(SCC(=O)Nc2ccc(C)c(Cl)c2)=C(C#N)C1c1ccco1 (stereo unspecified)	Fluor 339 460 2.3 (not shown: DPM-DC inhibit)
CCOC(=O)c1c(-c2ccc(OC)cc2)nc2nonc2c1N	none
COC(=O)CCSCc1cn2cc(Cl)ccc2n1	none
COc1ccc2[nH]c(=O)c(CN(CCCN(C)C)C(=O)Nc3ccccc3)cc2c1	Fluor 339 460 2.7
Clc1ccc2[nH]c3c(NCC4CCCO4)ncnc3c2c1 (stereo unspecified)	Fluor 339 460 2.5
Cc1ccc(NC(=O)CCn2c(=O)oc3ccccc32)c(C)c1	none
COC(=O)CSc1nc2cc(C)cc(C)c2cc1C#N	none
COc1ccc(S(=O)(=O)N2CCc3ccccc32)cc1C(=O)OCc1nnc(-c2ccccc2)o1	none
Cc1ccc(C2NC(=O)c3c(sc4c3CCN(C)C4)N2)s1 (stereo unspecified)	Fluor 339 460 2.28
Cc1ccc(-c2cc(C(=O)N3CCOCC3)c3ccccc3n2)cc1	Fluor 339 460 2.1 (not shown: DPM-DC inhibit)
